Source: PubChem BioAssay (National Center for Advancing Translational Sciences (NCATS))
Sampled rows, rich in hits. Any-hit rate of the full collection: about 21%.
Pf growth 48h = P. falciparum growth inhibition at 48 hours (one generation); AID 504832; hit rate 5.9% among 310,000; Potency, µM (doses to about 28.7 µM), inactives show at the top dose activity change, negative = inhibition, most hits filed as inhibitors; P. falciparum luciferase growth in erythrocytes, 48 h; also: potency is read from the fitted curve at half-maximal effect; % is scaled to controls: 0 for no effect and ±100 for the full control effect
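In quantitative HTS format, infected erythrocytes bearing luciferase-reporter parasites were treated for a single generation at 37 C. Luminescence after adding detection reagent served as the growth measure.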
HCV inh = HCV inhibition; Huh7.5.1 HCVcc-Cre infection, luciferase reporter, 44 h; Potency, µM (highest dose often 41.8 µM), inactives show at the highest dose activity change, negative = inhibition, actives largely listed as inhibitors; hit rate 3.4% among 340,000; also: potency is read from the fitted curve at half-maximal effect; % is scaled to controls: 0 for no effect and ±100 for the full control effect
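Infectious HCVcc-Cre (~0.5 moi) was added to cells just after compound, with cells seeded 4 h earlier at 1,000 per well. Luciferase activity after 44 h culture reported infection; substrate was incubated 15 min at room temperature before reading.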
AMA1-RON2 inh = inhibitors of Plasmodium falciparum AMA1-RON2 interaction; AlphaScreen AMA1-biotinylated RON2 peptide binding; Potency, µM (highest dose often 58.2 µM), without a hit: at the top dose activity change, negative = inhibition, usual class: inhibitors; hit rate 0.2% among 360,000;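 also: potency is read from the fitted curve at half-maximal effect; 0% = vehicle wells and -100% = peptide control; nearly all actives have a fitted effect of over 45% in size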
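AMA1 (3D7) with his tag at 25 nM final met compounds first, then biotinylated RON2 peptide at 25 nM; detection used donor plus acceptor beads, 10 µg/mL apiece, read by AlphaScreen after 30 min at room temperature.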
Cycloheximide cs = affects cycloheximide protein synthesis inhibition readout, counter-screen; max response, %; cell reporter, cycloheximide protein synthesis inhibition counterscreen; hit rate 12% among 300,000; AID 2314; in the data active = max response mostly above about 13%, no sharp cut-off; inactive = mostly below about 14%; also: read at 38.3 µM for the half of the compounds with a filed dose; 0% is about no effect
Shiga inhibitor = Shiga toxin inhibition | hit rate 9.2% among 290,000 | inhibition, % at 38.7 µM | AID 2315 | Vero cells, Shiga toxin protein synthesis inhibition reporter; in the data active = inhibition mostly above about 28%, no sharp cut-off; inactive = mostly below about 43%; also: 0% is about no effect
Pf growth 96h = P. falciparum growth inhibition at 96 hours; P. falciparum luciferase reporter growth, 96 h; Potency, µM (doses to about 28.7 µM), without a hit: at the top dose activity change, negative = inhibition, usual class: inhibitors; hit rate 6.9% among 320,000; AID 504834; also: potency is read from the fitted curve at half-maximal effect; % is scaled to controls: 0 for no effect and ±100 for the full control effect
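Readout is luminescence from an integrated firefly luciferase in P. falciparum. Red cells, 2% hematocrit and 0.05% parasitemia final, were cultured with compound through two parasite generations (96 hours) at 37 C, 5% CO2.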
* marks the source's active call; other numbers are inactive results; [ ] = another dose, or the depositor's remark. Unless noted, calls follow the shape of the dose curve; as a rule, active = well fitted curve in the direction sought with a large enough effect; inconclusive = small, poorly fitted or top-dose-only effect, or another doubt; inactive = no such curve, though single readings can be large; an effect the other way counts as inactive or inconclusive.

Screening Cc1ccc(C(=O)CSc2nnc(-c3cccs3)n2C)o1 returned HCV inh 12%, AMA1-RON2 inh -5%, Cycloheximide cs -9, Shiga inhibitor -4 and Pf growth 96h inconclusive.
CN(Cc1ccccc1)S(=O)(=O)c1ccc(Cl)c(C(=O)OCC(N)=O)c1 was read as Pf growth 48h 28%, HCV inh 16%, AMA1-RON2 inh -2%, Cycloheximide cs 20*, Shiga inhibitor 37* and Pf growth 96h 32%.
Cc1ccccc1-n1c(SCC(=O)NC2CC2)nc2ccccc2c1=O was read as AMA1-RON2 inh -8%.
`CCCCOc1ccc(C(=O)OCC(=O)N2CCCCCC2)cc1` gave HCV inh inconclusive and AMA1-RON2 inh -10%.
Screening c1ccc(C(c2nnnn2C2CCCC2)N2CCN(c3ccccc3)CC2)cc1 (centres undefined) returned Pf growth 48h 13µM*, HCV inh -3%, AMA1-RON2 inh -14%, Cycloheximide cs -3, Shiga inhibitor -3 and Pf growth 96h inconclusive.
Screening N#CCCN1CCN(S(=O)(=O)c2ccc(S(=O)(=O)N3CCCCCC3)cc2)CC1 returned Pf growth 48h 3%, HCV inh 7%, AMA1-RON2 inh 17%, Cycloheximide cs -3, Shiga inhibitor 4 and Pf growth 96h 170%.
C/C(=N/NC(=O)c1cc(C2CC2)[nH]n1)c1cccs1 was read as HCV inh -11%, AMA1-RON2 inh 37%, Cycloheximide cs 25*, Shiga inhibitor 5 and Pf growth 96h 18%.
COc1cccc(NC(=O)c2cc(-c3cccnc3)nc3c(Cl)cccc23)c1 was read as Pf growth 48h 2.1µM*, HCV inh -24%, AMA1-RON2 inh 2%, Cycloheximide cs -3, Shiga inhibitor -8 and Pf growth 96h 1.9µM*.
COc1ccccc1NC(=O)c1ccc(-c2ccccc2F)o1 was read as Pf growth 48h 43%, HCV inh inconclusive, AMA1-RON2 inh -6%, Cycloheximide cs 28*, Shiga inhibitor 70* and Pf growth 96h 6%.
O=C(Nc1cccc(Cl)c1)N1CCN2C(=O)c3ccccc3C12c1ccccc1 (centres undefined) was read as Pf growth 48h 17µM*, HCV inh inconclusive, AMA1-RON2 inh -15%, Cycloheximide cs -1, Shiga inhibitor -7 and Pf growth 96h 10µM*.
Screening COc1ccc(-c2noc(CNC(=O)CCCN3C(=O)[C@H]4CC=CC[C@H]4C3=O)n2)cc1 returned Pf growth 48h 6%, HCV inh -10%, AMA1-RON2 inh 21%, Cycloheximide cs 18*, Shiga inhibitor 15 and Pf growth 96h -36%.
CN(C)c1ccc(-c2nc3ccccc3n2C)cc1 was read as Pf growth 48h -76%, HCV inh -5%, AMA1-RON2 inh -13%, Cycloheximide cs 24*, Shiga inhibitor 15 and Pf growth 96h inconclusive.
N#Cc1ccccc1OCC(=O)NC(=O)NCc1ccco1 was read as Pf growth 48h 112%, HCV inh 6%, AMA1-RON2 inh -2%, Cycloheximide cs 26*, Shiga inhibitor 57* and Pf growth 96h 171%.
Screening CCOC(=O)N1CCN(C(=O)c2ccc(SC)cc2OC)CC1 returned Pf growth 48h 3%, HCV inh -5%, AMA1-RON2 inh -2%, Cycloheximide cs 1, Shiga inhibitor -15 and Pf growth 96h 10%.
For COc1ccc(C2/C=C\CN(C(=O)c3ccc(C)cc3)[C@H](Cc3ccccc3)C(=O)N2Cc2ccc(F)cc2)cc1 (some centres undefined) the results were Pf growth 48h 4.1µM*, HCV inh -12%[8.37 µM], AMA1-RON2 inh -3%, Cycloheximide cs -2, Shiga inhibitor 1 and Pf growth 96h 4.1µM*.
For COc1cccc(CNC(=O)Cn2ccc3cc(S(=O)(=O)N4CCCCCC4)ccc32)c1 the results were Pf growth 48h -30%, HCV inh 13µM*, AMA1-RON2 inh 12%, Cycloheximide cs -2, Shiga inhibitor -4 and Pf growth 96h -22%.
`COc1ccc(CCNC(=O)c2ccccc2Cl)cc1OC` gave Pf growth 48h 20%, HCV inh -11%, AMA1-RON2 inh 14%, Cycloheximide cs -2, Shiga inhibitor 2 and Pf growth 96h inconclusive.
`COCCNC(=S)N1CCN(c2nc(-c3cccc(OC)c3)cs2)CC1` gave Pf growth 48h -13%, HCV inh 13µM*, AMA1-RON2 inh -9%, Cycloheximide cs 1, Shiga inhibitor 4 and Pf growth 96h inconclusive.
`CSCCC(C(=O)NC(C)(C)C)n1c(-c2ccc(C)cc2)nc2ccccc21` (centres undefined) gave AMA1-RON2 inh -22%.
Screening CCOC(=O)[C@@H]1[C@H]2COc3ccccc3[C@@H]2N2C(=O)N(c3ccc(C(F)(F)F)cc3)C(=O)[C@@]12C returned HCV inh -6% and AMA1-RON2 inh -8%.
C[n+]1c(-c2ccccc2)cc(CCCCc2cc(-c3ccccc3)[n+](C)c(-c3ccccc3)c2)cc1-c1ccccc1 was read as Pf growth 48h 13µM*, HCV inh inconclusive, AMA1-RON2 inh -12%, Cycloheximide cs -3, Shiga inhibitor -5 and Pf growth 96h 0.93µM*.
`COC(=O)c1ccc(NC(=O)CCCN2C(=O)NC(C)(C)C2=O)cc1` gave Pf growth 48h 5%, HCV inh 20%, AMA1-RON2 inh -6% and Pf growth 96h -11%.
`Cc1nn(Cc2ccc(C(=O)O)o2)c(C)c1[N+](=O)[O-]` gave Pf growth 48h 24%, HCV inh -1%, AMA1-RON2 inh -4%, Cycloheximide cs 8, Shiga inhibitor -9 and Pf growth 96h 5%.
Screening CCCCC(Sc1nc(N)c(NC(=O)c2ccco2)c(=O)[nH]1)C(=O)O (centres undefined) returned Pf growth 48h 6%, HCV inh 12%, AMA1-RON2 inh -9%, Cycloheximide cs -2, Shiga inhibitor -13 and Pf growth 96h -15%.
Screening O=C(Nc1ccc(Cl)cc1)Nc1ccc(-c2cnco2)cc1 returned Pf growth 48h inconclusive, HCV inh 7%, AMA1-RON2 inh -10%, Cycloheximide cs 20*, Shiga inhibitor 29 and Pf growth 96h inconclusive.
Screening Cc1ccc(-c2nc(CCNC(=O)c3ccco3)cs2)cc1 returned Pf growth 48h inconclusive, HCV inh 10µM*, AMA1-RON2 inh -2% and Pf growth 96h inconclusive.
